# High-throughput results deposited in PubChem by National Center for Advancing Translational Sciences (NCATS).
# HCMV antiviral: blocks human cytomegalovirus replication | 4.5% of 410,000 active | HFF cells, HCMV-luciferase reporter, 72 h; hits give low values | activity change, negative = inhibition, % at 57.5 µM; in the data active = activity change below about -60%; inconclusive = no clear call, values can overlap the other calls; inactive = above about -39%
#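 Screen run at 2 compound doses on HFFs infected with reporter HCMV, MOI 1 PFU/cell. Luciferase activity from cell lysates at 72 h post infection gave inhibition relative to buffer-only and Salinomycin wells.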
# HCV inh: inhibitors of hepatitis C virus infection; Huh7.5.1 HCVcc-Cre infection, luciferase reporter, 44 h; Potency, µM (series often up to 41.8 µM), for inactives: at the highest dose activity change, negative = inhibition, hits mostly inhibitors; 3.4% of 340,000 active; active = well fitted inhibition curve with a large enough effect; inconclusive = small, poorly fitted or top-dose-only effect, or another doubt; inactive = no such curve, though single readings can be large or run the other way; note: potency is the fitted concentration of half-maximal effect
#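 A cell-based infection assay in which seeded cells (1,000 per well) receive test compound after 4 h, are inoculated with HCVcc-Cre at approximately 0.5 moi, and are incubated 44 h before luminescence detection.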
# Lassa entry inh: blocks Lassa virus binding to or entry into cells; 1.2% of 300,000 active; Potency, µM (series often up to 37.9 µM), inactives show at the top dose activity change, negative = inhibition, actives largely listed as inhibitors; AID 540256; Lassa virus pseudotype entry inhibition, cell reporter; calls by dose curve; tested in HEK293 cells; note: potency is the fitted concentration of half-maximal effect; nearly all actives have a fitted effect of over 50% in size
# MARV entry inh: inhibitors of Marburg virus binding or cell entry; Marburg virus pseudotyped entry inhibition, cell reporter; Potency, µM (highest dose often 37.8 µM), inactives show at the top dose activity change, negative = inhibition, actives largely listed as inhibitors; 1.8% of 300,000 active; AID 540276; calls by dose curve; tested in HEK293 cells; note: potency is the fitted concentration of half-maximal effect
# VACV Venus inh: inhibitors of vaccinia virus (Venus reporter); 0.46% of 330,000 active; Potency, µM (series often up to 36.5 µM), for the others: at the highest dose activity change, negative = inhibition, usual class: inhibitors; Vaccinia virus Venus reporter expression, fluorescence; AID 720580; calls by dose curve; tested in A549 cells; note: potency is the fitted concentration of half-maximal effect; nearly all actives have a fitted effect of over 30% in size
# VACV mCherry inh: inhibitors of vaccinia virus infection (mCherry reporter signal); 0.63% of 310,000 active; Vaccinia virus mCherry reporter infection, fluorescence; Potency, µM (top dose mostly 36.5 µM), for inactives: at the highest dose activity change, negative = inhibition, usual class: inhibitors; calls by dose curve; tested in A549 cells; note: potency is the fitted concentration of half-maximal effect; nearly all actives have a fitted effect of over 35% in size
# An asterisk follows results filed as active; i = inactive; ? = inconclusive; nt = no result shown; ! = not confirmed by another sample; [ ] = dose if it differs, or a comment. A selection: hits, their analogues and other compounds. The true share with any hit is near 7.8%. % is set by controls: 0 for no effect and ±100 for the full control effect.
SMILES,HCMV antiviral,HCV inh,Lassa entry inh,MARV entry inh,VACV Venus inh,VACV mCherry inh
COc1ccc2oc3cc(C)[n+]([O-])c(-c4ccc(Br)cc4)c3c2c1,-84*,?,?,-28%,-16%,-27%
CCCCCCN1C[C@H](O)[C@@H](n2cc(-c3ccc(F)cc3)nn2)C[C@H]1c1ccc(C)cc1,nt,nt,25µM*,nt,nt,nt
COc1ccc(CN2C(=O)C(n3c(C)ccc3C)c3cc(F)ccc32)cc1 (centres undefined),-22,nt,nt,nt,nt,nt
CCCCCS(=O)(=O)c1oc(-c2cccs2)nc1S(=O)(=O)c1ccc(C)cc1,-88*,nt,-10%[46.1 µM],-1%[46.1 µM],-28%,-27%
CC(=O)N1CCCc2cc(S(=O)(=O)N3CCCC(C(=O)NCc4ccc(C)cc4)C3)ccc21 (centres undefined),-72*!,?,?,nt,-15%,-14%
Cc1ccc(C(=O)Nc2ccc(S(=O)(=O)N3CCCC3)cc2)o1,17,-3%,-6%,1%,-8%,-9%
Cn1c(=O)c2c(nc(Oc3ccccc3Cl)n2C)n(C)c1=O,-79*,1%,19%[46.1 µM],16%[46.1 µM],-6%,-1%
O=Cc1ccc([B-](F)(F)F)o1,5,nt,nt,nt,nt,nt
C[C@H](CO)N1C[C@H](C)[C@H](CN(C)S(=O)(=O)c2cccs2)Oc2ccc(NC(=O)Nc3ccc4c(c3)OCO4)cc2CC1=O,-69*,-4%,nt,nt,?,-22%
O=c1n(-c2ccccc2)c(=O)n2n1CC[C@@H]1C(=NOC[C@@H](O)COCc3ccco3)[C@H]3O[C@H]3[C@@H](O)[C@H]12,nt,nt,nt,-23%[14.2 µM],nt,nt
O=C(NC1CCN(Cc2ccccc2)C1)c1cnn(-c2ncc3c(n2)-c2ccccc2CC3)c1C1CC1 (centres undefined),nt,nt,nt,nt,-6%,-28%
COc1cc2c(cc1OC)C(COc1ccc3c(C)cc(=O)oc3c1)N(C(=O)c1cccc(OC)c1OC)CC2 (centres undefined),10,nt,2.8µM*,-5%[46.1 µM],-9%,-11%
CSc1nc(NC(C)C)nc(NC(C)C)n1,21,16%,8%,-3%,-20%,-2%
COc1ccccc1-c1ccnc(-n2ncc(C(=O)N(C)C(C)c3nc(C)cs3)c2C2CC2)n1 (centres undefined),nt,nt,nt,nt,-7%,-12%
O=C(Oc1ccnc2cc(Cl)ccc12)N1CCOCC1,-76*,3%,-22%,-9%,-7%,-11%
COc1ccccc1-c1c(C)nn2c(N)c(-c3ccccc3)cnc12,-82*,?,-9%[46.1 µM],?,-21%,i
CCOC(=O)c1cnc(SCc2nc(N)nc(Nc3ccc(F)cc3)n2)nc1N,-96*,?,?,?,nt,nt
O=C(c1ccccc1)c1ccc2nc(Nc3ccccc3Cl)c3nncn3c2c1,-6,nt,?,nt,-3%,-2%
CC(=O)N1C(=O)NC(C)=C(C#N)C1c1ccccc1 (centres undefined),nt,nt,nt,-10%[14.2 µM],nt,nt
O=C(CSc1nnc(-c2ccccc2)o1)N1CCCC1,-6,-18%,25%,27%[46.1 µM],-7%,i
O=c1cc(CSc2ccccc2)[nH]c2ccc(F)cc12,-30,nt,-13%[46.1 µM],nt,-17%,-17%
O=C(c1ccc(COc2ccc(F)cc2)o1)n1cccn1,-104*,19%,14%,17%,-11%,i
CC(NS(=O)(=O)c1cccc(C(=O)NCc2ccncc2)c1)c1ccccc1 (centres undefined),-100*,-9%,nt,nt,nt,nt
CC1Cc2ccccc2N1S(=O)(=O)c1cccc(C(=O)N2CCN(c3ncccn3)CC2)c1 (centres undefined),-98*,?,?,?,18%,1.6µM*
COc1ccc(C(C[N+](=O)[O-])c2c(C)[nH]n(-c3ccccc3)c2=O)cc1 (centres undefined),-103*,-9%,4%,-10%[46.1 µM],3%,2%
O=C(NCc1ccccc1)c1nc(S(=O)(=O)Cc2ccccc2)ncc1Cl,-78*,-25%,?,-7%[46.1 µM],-20%,-21%
O=c1[nH]c2ccccc2n1CCCN1CCN(C(c2ccccc2)c2ccccc2)CC1,nt,3%[8.37 µM],18µM*,13µM*,nt,nt
CC1=CC[C@@H](COc2ccccc2)O[C@@]2(C1)C(=O)N(Cc1ccc(Br)cc1)c1cccc(Br)c12,nt,nt,nt,46%[14.2 µM],nt,nt
CCOc1ncccc1C(=O)Nc1ccc(S(=O)(=O)NC2=NCCCCC2)cc1,12,-20%,16%,-23%[46.1 µM],-3%,i
O=C(CCl)Nc1cccc(S(=O)(=O)NC2=NCCCCC2)c1,-102*,6.3µM*,nt,nt,nt,nt
